Measured values from PMC7826789 (International Journal of Molecular Sciences, 2021).

What was measured:
Details in all cases: Compound Concentration (nM):1000
FGFR3 = test system: FGFR3
FGFR4 = test system: FGFR4
FGR = test system: FGR
FLT1 = test system: FLT1
FLT3(D835H) = test system: FLT3(D835H)
FLT3(D835V) = test system: FLT3(D835V)
FLT3(D835Y) = test system: FLT3(D835Y)
FLT3(ITD) = test system: FLT3(ITD)
FLT3(ITD,D835V) = test system: FLT3(ITD,D835V)
FLT3(ITD,F691L) = test system: FLT3(ITD,F691L)
FLT3(K663Q) = test system: FLT3(K663Q)
FLT3(N841I) = test system: FLT3(N841I)
FLT3(R834Q) = test system: FLT3(R834Q)
FLT3-autoinhibited = test system: FLT3-autoinhibited
FLT3 = test system: FLT3
FLT4 = test system: FLT4
FRK = test system: FRK
FYN = test system: FYN
GAK = test system: GAK
GCN2(Kin.Dom.2,S808G) = test system: T1, GCN2(Kin.Dom.2,S808G)
T1 construct: gene EIF2AK4
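Also: KINOMEscan scanMAX binding as percent activity remaining versus control; lower means stronger binding.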

Row | Structure (SMILES) | Percent Control (FGFR3) [%] | Percent Control (FGFR4) [%] | Percent Control (FGR) [%] | Percent Control (FLT1) [%] | Percent Control (FLT3(D835H)) [%] | Percent Control (FLT3(D835V)) [%] | Percent Control (FLT3(D835Y)) [%] | Percent Control (FLT3(ITD)) [%] | Percent Control (FLT3(ITD,D835V)) [%] | Percent Control (FLT3(ITD,F691L)) [%] | Percent Control (FLT3(K663Q)) [%] | Percent Control (FLT3(N841I)) [%] | Percent Control (FLT3(R834Q)) [%] | Percent Control (FLT3-autoinhibited) [%] | Percent Control (FLT3) [%] | Percent Control (FLT4) [%] | Percent Control (FRK) [%] | Percent Control (FYN) [%] | Percent Control (GAK) [%] | Percent Control (GCN2(Kin.Dom.2,S808G)) [%]
1 | Nc1ncnc2occ(-c3ccc(NC(=O)Nc4cc(C(F)(F)F)ccc4F)cc3)c12 [GW770249X] | 77 | 69 | 100 | 2.9 | 0.9 | 4.1 | 11 | 2.9 | 52 | 27 | 0.5 | 0 | 0 | 33 | 0.1 | 0.7 | 12 | 95 | 100 | 99
2 | CCS(=O)(=O)c1ccc(OC)c(Nc2ncc(-c3cccc(OC)c3)o2)c1 [GW580509X] | 44 | 100 | 41 | 54 | 0.5 | 0 | 42 | 8.2 | 0 | 30 | 10 | 0 | 18 | 40 | 5.9 | 13 | 39 | 48 | 38 | 82
3 | CN(C)CCNC(=O)Nc1ccc(N(C)c2ccnc(Nc3ccc(CS(C)(=O)=O)cc3)n2)cc1.Cl [GW830900A] | 100 | 100 | 100 | 61 | 32 | 6.3 | 35 | 8.3 | 22 | 19 | 89 | 5.6 | 16 | 27 | 2.9 | 54 | 99 | 93 | 13 | 100
4 | COc1ccc2cc(-c3c(-c4ccncc4)nc(-c4ccc(S(C)(=O)=O)cc4C)n3C)ccc2c1 [SB-633825] | 76 | 85 | 63 | 100 | 79 | 74 | 99 | 100 | 80 | 81 | 93 | 96 | 95 | 100 | 92 | 54 | 76 | 78 | 59 | 100
5 | O=C1Nc2ccc(C(=O)c3ccco3)cc2C1=Cc1cc(Cl)c(O)c(Cl)c1 [GW406108X] | 78 | 100 | 81 | 57 | 18 | 2.2 | 15 | 47 | 12 | 29 | 83 | 54 | 73 | 84 | 71 | 100 | 100 | 92 | 5.9 | 71
6 | COc1cc(/C=N/Nc2ncnc3[nH]ncc23)ccc1O [GW578748X] | 100 | 100 | 63 | 89 | 25 | 0.2 | 25 | 43 | 4.5 | 11 | 75 | 100 | 56 | 84 | 71 | 100 | 100 | 92 | 13 | 18
7 | CN1CCN(C(=O)c2ccc(NC(=O)Nc3ccc(N(C)c4ccnc(Nc5ccc(CS(C)(=O)=O)cc5)n4)cc3)cc2)CC1.Cl [GW830263A] | 100 | 100 | 57 | 0.4 | 0.8 | 1.2 | 5.3 | 0.3 | 8.9 | 6.8 | 0 | 0 | 0 | 7.3 | 1.5 | 2 | 80 | 98 | 18 | 100
8 | COc1ccccc1-c1cc(/C=C2\C(=O)Nc3ncc(Br)cc32)cc(Br)c1O [GW442130X] | 100 | 100 | 100 | 100 | 86 | 73 | 40 | 100 | 92 | 100 | 100 | 85 | 87 | 100 | 100 | 96 | 100 | 93 | 83 | 79
9 | CCn1c(-c2nonc2N)nc2c(C#CC(C)(C)O)nc(OCCNC)cc21.Cl [GSK949675] | 100 | 100 | 100 | 100 | 43 | 83 | 30 | 100 | 100 | 22 | 100 | 100 | 78 | 100 | 100 | 75 | 100 | 100 | 100 | 89
10 | NS(=O)(=O)c1ccc(N/N=C2\C(=O)Nc3ccc(Cl)cc32)cc1 [GW280670X] | 100 | 100 | 100 | 100 | 83 | 31 | 100 | 59 | 60 | 36 | 18 | 100 | 68 | 15 | 21 | 100 | 100 | 100 | 100 | 100
11 | Cl.O=C(O[C@H]1CN[C@H](C#Cc2cc3ncnc(Nc4ccc5c(cnn5Cc5ccccc5)c4)c3s2)C1)N1CCOCC1 [GSK200398A] | 100 | 89 | 96 | 99 | 96 | 87 | 89 | 98 | 88 | 92 | 66 | 100 | 92 | 89 | 77 | 100 | 90 | 81 | 88 | 44
12 | C/C(Nc1ccc(S(N)(=O)=O)cc1)=C1/C(=O)Nc2ccccc21 [GW335962X] | 97 | 100 | 78 | 100 | 87 | 0.3 | 76 | 100 | 0.8 | 3 | 60 | 83 | 40 | 7.7 | 56 | 100 | 96 | 90 | 61 | 100
13 | NS(=O)(=O)c1ccc(N/N=C2\C(=O)Nc3ccc(-c4cnco4)cc32)cc1 [GW276655] | 100 | 82 | 79 | 80 | 43 | 2.2 | 45 | 44 | 4.3 | 18 | 79 | 70 | 42 | 61 | 100 | 67 | 81 | 81 | 70 | 89
14 | CN(C)c1cc2c(Nc3ccc4c(cnn4Cc4ccccc4)c3)ncnc2cn1 [GW282974X] | 100 | 84 | 73 | 94 | 85 | 59 | 100 | 82 | 100 | 100 | 79 | 100 | 95 | 93 | 73 | 100 | 100 | 90 | 76 | 100
15 | CCc1ccc(Oc2nccc(-c3c(-c4ccc(F)cc4)ncn3C3CCNCC3)n2)cc1 [SB-242719] | 100 | 91 | 87 | 100 | 88 | 100 | 100 | 99 | 89 | 93 | 96 | 69 | 90 | 100 | 71 | 95 | 99 | 96 | 84 | 100
16 | CC(C)COC(=O)c1ccc2c(c1)/C(=C/Nc1ccc(S(N)(=O)=O)cc1)C(=O)N2 [GW416981X] | 100 | 100 | 99 | 83 | 1.6 | 0 | 1.1 | 3 | 0 | 0 | 42 | 11 | 18 | 45 | 42 | 100 | 100 | 98 | 40 | 96
17 | COc1cc(C)c(N(C)C(=O)CN(C)C)cc1Nc1nc(Nc2cccc(F)c2C(N)=O)c2cc[nH]c2n1 [GSK2219385] | 78 | 96 | 100 | 96 | 85 | 76 | 91 | 82 | 88 | 100 | 100 | 93 | 100 | 100 | 91 | 100 | 100 | 100 | 56 | 100
18 | C[C@@H](Oc1cc(-n2cnc3ccc(OC4CCN(C)CC4)cc32)sc1C(N)=O)c1ccccc1Cl [GSK579289A] | 86 | 79 | 91 | 75 | 9.4 | 0 | 38 | 38 | 15 | 8.2 | 17 | 8.1 | 18 | 87 | 18 | 81 | 93 | 86 | 69 | 39
19 | Cl.O=C(Nc1ccc(Oc2ccc3[nH]c(NC(=O)c4ccco4)nc3c2)cc1)Nc1cc(C(F)(F)F)ccc1F [GW683134A] | 84 | 100 | 91 | 3.2 | 0.4 | 13 | 9.8 | 3.7 | 96 | 39 | 0.6 | 8.4 | 5.6 | 92 | 1.3 | 1.5 | 40 | 71 | 100 | 90
20 | COc1cc2ncnc(Nc3ccc4c(cnn4Cc4ccccc4)c3)c2cc1OC.Cl [GW282449A] | 100 | 100 | 68 | 100 | 68 | 34 | 83 | 96 | 90 | 100 | 49 | 47 | 83 | 100 | 45 | 95 | 100 | 100 | 90 | 100
